High-throughput results: PubChem, National Center for Advancing Translational Sciences (NCATS)
Shown is part of a subset that was picked to be rich in hits.
ERK EGF block: qHTS Assay for Inhibitors of the ERK Signaling Pathway using a Homogeneous Screening Assay; Stimulation with EGF. HEK293-V1b, EGF-stimulated phospho-ERK AlphaScreen. Potency, µM (highest dose often 11.5 µM), for inactives: at the top dose activity change, negative = inhibition, actives largely listed as inhibitors. 130,000 tested, 0.41% active;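 also: potency is read from the fitted curve at half-maximal effect; plate controls were stimulated vehicle wells for no effect and unstimulated vehicle basal for full effect; nearly all actives have a fitted effect of over 55% in size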
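In this qHTS, HEK293 cells with stable type-1 vasopressin (V1b) receptor were exposed to compound at 37C for 30 min, stimulated 5 min with EGF at 25 nM, lysed, and probed for phospho-ERK by AlphaScreen.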
ERK pERK EGF: Confirmation Concentration-Response Assay for Inhibitors of the ERK Signaling Pathway using a Homogeneous Screening Assay; Stimulation with EGF. shares compounds with ERK EGF block. HEK293 EGF-stimulated ERK phosphorylation, AlphaScreen. Potency, µM (series often up to 57.5 µM), for the others: top-dose activity change, negative = inhibition, actives largely listed as inhibitors. 60 tested, 60% active
cRaf kinase inh: Assay for Inhibitors of the ERK Signaling Pathway using a Homogeneous Screening Assay: c-Raf Inhibition; 70 tested, under 10 active; activity change, negative = inhibition, % at 76.9 µM; c-Raf kinase inhibition, homogeneous biochemical assay; shares compounds with ERK EGF block
MEK inh: Assay for Inhibitors of the ERK Signaling Pathway using a Homogeneous Screening Assay: MEK Inhibition. AID 1732, 2009. 70 tested, under 10 active. Potency, µM (titrated, usually from 76.9 µM), for the others: at the highest dose activity change, negative = inhibition, most hits filed as inhibitors. homogeneous MEK kinase activity assay, ERK pathway. shares compounds with ERK EGF block
Target sequence (Q02750 whole entry, looked up): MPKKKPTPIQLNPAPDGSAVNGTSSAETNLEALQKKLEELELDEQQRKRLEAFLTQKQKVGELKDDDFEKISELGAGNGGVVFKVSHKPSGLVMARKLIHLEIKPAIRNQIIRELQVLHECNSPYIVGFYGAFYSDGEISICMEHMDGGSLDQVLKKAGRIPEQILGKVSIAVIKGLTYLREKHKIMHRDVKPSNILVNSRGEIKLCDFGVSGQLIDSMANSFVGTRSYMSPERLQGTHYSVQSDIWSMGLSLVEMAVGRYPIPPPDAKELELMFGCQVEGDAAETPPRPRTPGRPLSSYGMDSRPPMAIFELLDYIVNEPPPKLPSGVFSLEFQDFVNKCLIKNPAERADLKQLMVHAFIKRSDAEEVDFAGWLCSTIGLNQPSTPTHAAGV
* hit, by the source's call; [ ] = dose if it differs, or a comment. Calls follow the shape of the dose curve; as a rule, active = well fitted curve in the direction sought with a large enough effect; inconclusive = small, poorly fitted or top-dose-only effect, or another doubt; inactive = no such curve, though single readings can be large; an effect the other way counts as inactive or inconclusive.

What do the screens show for `c1ccc(N2CCC3(CCNCC3)CC2)nc1`?
ERK EGF block: -13.0%

What do the screens show for `CC1N(P(=O)(c2ccccc2)c2ccccc2)CC(O)(c2ccccc2)CC12CC2` (centres undefined)?
ERK EGF block: -3.3%

What do the screens show for `O=C1NC(=O)N(Cc2ccccc2)C(=O)/C1=C/c1cnc(-c2ccccc2)nc1`?
ERK EGF block: 0.4%

Results for CCN1C(=O)NC(=O)/C(=C/c2cc(C)n(-c3sc(C)c(C)c3C#N)c2C)C1=O ?
ERK EGF block: inconclusive; ERK pERK EGF: -3.8%; cRaf kinase inh: -9.2; MEK inh: inconclusive

How did C[C@@]12CC[C@H]3[C@@H](CCC4=CC(=O)CC[C@]43C)[C@H]1CC[C@H]2C(=O)CO do in these assays?
ERK EGF block: 11.3%[25.7 µM]

How did O=c1c2ccccc2nc(-c2ccccc2)n1-c1ccccc1 do in these assays?
ERK EGF block: -7.9%[57.5 µM]

How did COc1ccc2c(c1OC)CN1CCc3cc4c(cc3[C@H]1C2)OCO4 do in these assays?
ERK EGF block: 4.7%[25.7 µM]

What do the screens show for `CCCN1CCCC(c2cccc(O)c2)C1` (centres undefined)?
ERK EGF block: 15.7%

What do the screens show for `CC[n+]1c(/C=C/C=C/c2ccc(N(C)C)cc2)sc2ccccc21`?
ERK EGF block: 15.8µM*

Results for N[C@H](CP(=O)(O)O)C(=O)O ?
ERK EGF block: -7.1%

Results for Cc1noc(C)c1C(=O)N1CCC[C@@]2(CCN(CC(C)C)C2)C1 ?
ERK EGF block: -12.5%

How did Cc1nc2c(=O)n(C)c(=O)nc-2n(C)n1 do in these assays?
ERK EGF block: 22.1%; cRaf kinase inh: inconclusive; MEK inh: inconclusive

How did C=C(C=O)CC1CC(O)[C@]2(C)OC3CC4OC5C[C@]6(C)O[C@]7(C)CCC8OC9C[C@]%10(C)OC%11C(C)=CC(=O)OC%11CC%10OC9C[C@@H](C)C8OC7CC6O[C@]5(C)CC5OC5C4OC3CC2O1 (some centres undefined) do in these assays?
ERK EGF block: 35.5µM*

What do the screens show for `CCn1nc(/C=C/c2ccccc2)nc2c(=O)n(C)c(=O)nc1-2`?
ERK EGF block: -2.5%

What do the screens show for `CN1CCN(c2ccc(S(=O)(=O)C(F)(F)F)cc2[N+](=O)[O-])CC1`?
ERK EGF block: -6.3%

How did Cn1nc(-c2ccccc2)nc2c(=O)n(C)c(=O)nc1-2 do in these assays?
cRaf kinase inh: inconclusive; MEK inh: 0.708µM*

Results for CC(C)=CCCC1(C)C=Cc2c(O)c3c(c(CC=C(C)C)c2O1)OC12C(=CC4CC1C(C)(C)OC2(C/C=C(/C)C(=O)O)C4=O)C3=O (centres undefined) ?
ERK EGF block: 15.8µM*

What do the screens show for `CN1[C@@H]2CC[C@H]1CC(OC(c1ccc(F)cc1)c1ccc(F)cc1)C2` (some centres undefined)?
ERK EGF block: 7.4%

What do the screens show for `Cc1ccc(N2C(=O)NC(=O)/C(=C\c3cc(C)n(-c4sc5c(c4C#N)CCCC5)c3C)C2=O)cc1`?
ERK EGF block: -0.4%

Results for CC1O[C@@H](O[C@@H]2C(O)C[C@H](O[C@@H]3C(O)C[C@@H](OC4CC[C@@]5(C)C6CC[C@]7(C)C(C8=CC(=O)OC8)CC[C@@]7(O)C6CC[C@@H]5C4)OC3C)OC2C)CC(O)[C@H]1O (some centres undefined) ?
ERK EGF block: 9.7%

Results for CC(N)C(O)c1ccc(O)c(O)c1 (centres undefined) ?
ERK EGF block: 4.6%

How did C=C(C)C(=O)CP(=O)(OCC)OCC do in these assays?
ERK EGF block: -7.8%

What do the screens show for `CCC1C(=O)OC[C@H]1Cc1cncn1C` (some centres undefined)?
ERK EGF block: 11.2%

What do the screens show for `CC(=O)[C@@H]1CC[C@@H]2[C@@H]3CCC4=CC(=O)CC[C@@]4(C)[C@H]3CC[C@]21C`?
ERK EGF block: -6.6%[25.7 µM]

How did C=C(COC(C)=O)CC1CC(O)[C@]2(C)OC3CC4OC5C[C@]6(C)O[C@]7(C)CCC8OC9C[C@]%10(C)OC%11C(C)=CC(=O)OC%11CC%10OC9C[C@@H](C)C8OC7CC6O[C@]5(C)C/C=C\C4OC3CC2O1 (some centres undefined) do in these assays?
ERK EGF block: -11.1%[57.5 µM]

What do the screens show for `C[C@@H]1O[C@H](O[C@@H]2C[C@@H](O)[C@]3(CO)[C@H]4[C@H](O)C[C@]5(C)[C@@H](C6=CC(=O)OC6)CC[C@@]5(O)[C@@H]4CC[C@]3(O)C2)[C@@H](O)[C@H](O)[C@H]1O`?
ERK EGF block: -2.7%

How did Cc1ncc(CN2CC=C(c3ccccc3)CC2)c(N)n1 do in these assays?
ERK EGF block: 5.5%
